Results reported in PubChem BioAssay (Tox21).
Results filed as inconclusive are left out. Calls of active or inactive are those of the source. Calls follow the shape of the dose curve; as a rule, active = well fitted cell-killing curve with a large enough effect in the repeat runs; inconclusive = weak or mixed curves, or effect the other way; inactive = flat fitted curve, though single readings scatter.

Experiment: qHTS assay to identify small molecule agonists of the TGF-beta/Smad signaling pathway - cell viability counter screen (AID 1346829); also: nearly all actives have a fitted effect of over 45% in size; as to activity change, negative = cytotoxicity: top concentration of the series differs between compounds
Conditions: SBE-bla HEK293T viability, CellTiter-Glo luminescence, 5 h; series mostly up to 76.8 µM; activity change, negative = cytotoxicity: at the top concentration
Excerpt: National Center for Advancing Translational Sciences [NCATS]
NIH Chemical Genomics Center [NCGC]
U.S. Environmental Protection Agency [EPA]
National Institutes of Environmental Health Sciences [NIEHS]
National Toxicology Program [NTP]
U.S. Food and Drug Administration [FDA]
Transforming growth factor beta (TGF-beta) superfamily consists of a large number of structurally related dimeric proteins that act as hormones or local mediators in regulating a wide range of biological functions. This superfamily includes TGF-betas themselves, the bone morphogenetic proteins (BMPs) and the activins. These ligands induce oligomerization of serine/threonine receptor kinases and phosphorylate the cytoplasmic signaling molecules of Smad protein family. CellSensor SBE-bla HEK 293T cell line (Life Technologies, Carlsbad, CA), responsive to TGF-beta was used to screen Tox21 10K compound library for identification of agonists/antagonists of the Smad signaling pathway. This cell line contains a beta-lactamase reporter gene under control of the Smad binding element (SBE) stably integrated into HEK 293T cells. Also cytotoxicity of the compounds was tested in parallel by measuring the cell viability using CellTiter-Glo assay system in the same wells.
Tox21 Assay Protocol Summary:
SBE-bla HEK 293T cells were dispensed at 4,000/well in 6 uL of assay medium into black wall/clear-bottom 1536-well plates using a Multidrop Combi (ThermoFisher Scientific, Waltham, MA) dispenser. After the assay plates were incubated at 37 C and 5% CO2 for an overnight, 23 nL of compounds dissolved in DMSO, positive controls or DMSO only was transferred to the assay plate by a Pintool station (Kalypsys, San Diego, CA). The assay plates were incubated at 37 C and 5% CO2 for 5 hr. One uL of LiveBLAzer B/G FRET substrate (Life Technologies) was added using a Flying Reagent Dispenser (FRD, Aurora Discovery, San Diego, CA) and the plates were incubated at room temperature for 2 hr. Fluorescence intensity (405 nm excitation, 460 nm and 530 nm emissions) was measured using an Envision plate reader (PerkinElmer, Shelton, CT). For cytotoxicity read, 4 uL of CellTiter-Glo reagent (Promega Corporation, Madison, WI) was added to each well of the assay plates using FRD. After 30min incubation at room temperature, the luminescence intensity was measured using ViewLux plate reader (PerkinElmer).
% is scaled to controls: 0 for no effect and ±100 for the full control effect; potency is read from the fitted curve at half-maximal effect.

Structure (SMILES) | activity change, negative = cytotoxicity | Potency
CCN | 2.56% (inactive) | –
Oc1ccc(C(=C(Cl)Cl)c2ccc(O)cc2)cc1 | -2.6% (inactive) | –
N#C/C=C/c1ccccc1 | -0.516% (inactive) | –
CS(=O)(=O)c1ccc(C(=O)C2C(=O)CCCC2=O)c([N+](=O)[O-])c1 | 2.96% (inactive) | –
CCCCCCCCCCCCCCCCCCn1cc[n+](C)c1 | – | 48.7 µM (active)
COC(=O)N(C(=O)N1CO[C@@]2(C(=O)OC)Cc3cc(Cl)ccc3C2=N1)c1ccc(OC(F)(F)F)cc1 | -21.5% (inactive) | –
CC1(C)CC/C(=C/c2ccc(Cl)cc2)C1(O)Cn1cncn1 (stereo not given) | -3.43% (inactive) | –
CC(=O)O[C@H]1CC[C@@]2(C)C(=CC[C@@H]3[C@@H]2CC[C@]2(C)C(=O)CC[C@@H]32)C1 | -18.5% (inactive) | –
N#CNC#N | 20.5% (inactive) | –
CCOP(=S)(OCC)OC(Cl)C(Cl)(Cl)Cl (stereo not given) | -5.93% (inactive) | –
CCCCOCN(C(=O)CCl)c1c(CC)cccc1CC | -5.29% (inactive) | –
CCN(CC)C(=S)[S-].CCN(CC)C(=S)[S-].[Zn+2] | – | 38.6 µM (active)
c1ccc2c(c1)OCC(C1=NCCN1)O2 (stereo not given) | 20.4% [at 35.3 µM] (inactive) | –
CC(=O)c1cc(C(C)(C)C)cc2c1CCC2(C)C | -0.263% (inactive) | –
COS(=O)(=O)c1ccc(C)cc1 | -1.86% (inactive) | –
Nc1ccccc1C(=O)OC/C=C/c1ccccc1 | -10% (inactive) | –
COc1cc(C=O)cc2c1[C@H](COC(N)=O)[C@]1(OC(C)=O)ON2C[C@H]2[C@@H]1N2C(C)=O | 14.9% (inactive) | –
CCCCCCCCCC[N+](C)(C)CCCCCCCCCC | – | 38.9 µM (active)
O=S(=O)(c1ccc(Cl)cc1)c1ccc(Cl)cc1 | -7.25% (inactive) | –
O=C(Cl)c1ccc(Cl)cc1 | 14.8% (inactive) | –

Structure (SMILES) | activity change, negative = cytotoxicity | Potency
O=c1oc2ccccc2c(O)c1Cc1c(O)c2ccccc2oc1=O | -5.85% [at 35.3 µM] (inactive) | –
Cc1cc(C(F)(C(F)(F)F)C(F)(F)F)ccc1NC(=O)c1cccc(I)c1C(=O)NC(C)(C)CS(C)(=O)=O | -1.72% [at 35.3 µM] (inactive) | –
Clc1ccc(Oc2ccccc2)cc1 | 1.34% (inactive) | –
ClC(Cl)=C(c1ccc(Cl)cc1)c1ccc(Cl)cc1 | – | inactive
CCOC(=O)OC1=C(c2cc(C)ccc2C)C(=O)NC12CCC(OC)CC2 (stereo not given) | 0.811% (inactive) | –
CSCCCN=C=S | 7.75% (inactive) | –
CC(Cc1ccc(C(C)(C)C)cc1)CN1C[C@@H](C)O[C@@H](C)C1 (stereo not given in full) | -5.13% (inactive) | –
O=C1NCN(c2ccccc2)C12CCN(CC1COc3ccccc3O1)CC2 (stereo not given) | -5.34% [at 35.3 µM] (inactive) | –
CC(=[OH+])/C=C(/C)[O-].CC(=[OH+])/C=C(\C)[O-].CC(=[OH+])/C=C(\C)[O-].[Fe] | 0.0272% (inactive) | –
NC(=O)CCl | 11.7% (inactive) | –
NC(=O)c1ccc(N)nc1 | -28.2% (inactive) | –
CC(C)CBr | -9.35% (inactive) | –
Oc1ccc(I)cc1 | -8.82% (inactive) | –
[Cd+2].[Cl-].[Cl-] | -26.9% (inactive) | –
N#CCCO | -2.58% (inactive) | –
CC[C@H]1C[C@@H]2C[C@H]3c4[nH]c5ccc(OC)cc5c4CCN(C2)[C@@H]13 | 0.418% (inactive) | –
c1ccc2c(c1)[nH]c1cnccc12 | -19.8% (inactive) | –
O=c1ssc(Cl)c1Cl | -24.2% (inactive) | –
C[CH2][Hg][N]1C(=O)C2C(C1=O)C1(Cl)C(Cl)=C(Cl)C2(Cl)C1(Cl)Cl (stereo not given) | 0.501% [at 15.8 µM] (inactive) | –
Cn1[nH]nnc1=S | -3.14% (inactive) | –
